In all, about 310,000 compounds went through this assay and about 14,000 (4.5%) showed an effect of 50% or more. The effect is printed as a negative number. This excerpt belongs to a sample that is enriched for strong results.
target: human ether-à-go-go-related gene (hERG) potassium channel (human, UniProt Q12809); assay: primary screen, population patch clamp on CHO cells stably expressing hERG; higher = less effect of the substance
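Further: peak tail current of the secondary pulse compared with the same well before compound.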

Chain of human ether-à-go-go-related gene (hERG) potassium channel (Q12809 whole entry, looked up): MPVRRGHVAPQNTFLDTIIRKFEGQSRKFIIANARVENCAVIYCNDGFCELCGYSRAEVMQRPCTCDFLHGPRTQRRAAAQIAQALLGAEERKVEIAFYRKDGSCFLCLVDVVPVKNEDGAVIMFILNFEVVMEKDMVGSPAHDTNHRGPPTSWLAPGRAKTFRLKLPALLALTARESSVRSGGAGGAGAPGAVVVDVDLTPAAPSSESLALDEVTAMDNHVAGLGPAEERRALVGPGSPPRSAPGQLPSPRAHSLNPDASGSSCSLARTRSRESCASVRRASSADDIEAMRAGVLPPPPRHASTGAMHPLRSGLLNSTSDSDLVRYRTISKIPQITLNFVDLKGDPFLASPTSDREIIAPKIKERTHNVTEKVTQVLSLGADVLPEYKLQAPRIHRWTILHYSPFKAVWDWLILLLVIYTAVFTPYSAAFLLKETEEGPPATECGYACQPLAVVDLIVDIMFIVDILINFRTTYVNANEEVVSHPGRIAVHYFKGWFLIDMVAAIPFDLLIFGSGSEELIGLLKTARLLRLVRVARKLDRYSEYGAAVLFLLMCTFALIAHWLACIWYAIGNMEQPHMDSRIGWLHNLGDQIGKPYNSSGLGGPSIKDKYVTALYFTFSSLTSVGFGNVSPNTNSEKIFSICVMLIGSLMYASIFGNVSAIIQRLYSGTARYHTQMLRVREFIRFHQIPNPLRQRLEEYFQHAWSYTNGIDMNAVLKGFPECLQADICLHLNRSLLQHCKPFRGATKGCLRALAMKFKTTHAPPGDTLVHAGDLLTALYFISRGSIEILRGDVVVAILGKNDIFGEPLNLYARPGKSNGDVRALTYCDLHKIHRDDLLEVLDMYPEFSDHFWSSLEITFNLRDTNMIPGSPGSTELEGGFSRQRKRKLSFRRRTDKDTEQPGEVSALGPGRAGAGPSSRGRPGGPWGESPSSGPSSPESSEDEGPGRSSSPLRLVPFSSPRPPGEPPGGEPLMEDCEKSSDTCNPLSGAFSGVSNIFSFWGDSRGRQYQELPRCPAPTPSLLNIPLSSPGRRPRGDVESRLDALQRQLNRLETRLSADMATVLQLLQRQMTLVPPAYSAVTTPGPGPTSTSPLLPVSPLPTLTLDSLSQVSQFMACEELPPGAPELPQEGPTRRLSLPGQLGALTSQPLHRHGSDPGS

Compound | hERG current change (%, negative = inhibition) at 10uM [%]
CCc1ccc(C(=O)CC2(O)C(=O)N(CN3CCOCC3)c3ccccc32)cc1 (stereo not shown) | 7.69
Cc1cc(C)n(Cc2ccc(C(=O)Nc3ccc(Br)cc3C)o2)n1 | -19.4
COc1ccc(C2CC(c3ccccc3)Nc3nc(NC(=O)c4ccco4)nn32)cc1 (stereo not shown) | -64.4
Cc1ccn2c(C(=O)CSc3ccc(Cl)cc3)c(C)nc2c1 | 7.28
Cc1oc(-c2ccc(Cl)cc2)nc1CN1CCC(C(=O)N2CCc3ccccc3C2)CC1 | -74
CC(=O)c1ccc(NC(=O)C2CC(c3ccc(F)cc3)=NO2)cc1 (stereo not shown) | -6.78
N#CCCn1cc(C(=O)Nc2ccc([N+](=O)[O-])cc2)c(-c2ccccc2)n1 | -80.1
c1cncc(CNc2ncnc3ccc(-c4ccoc4)cc23)c1 | -71.4
COc1cccc(CC(Cc2nc3ccccc3[nH]2)c2nc3ccccc3[nH]2)c1 (stereo not shown) | -33
COc1ccc(S(=O)(=O)N2CCCC(C(=O)N3CCN(C)CC3)C2)cc1Cl (stereo not shown) | -12.4
O=C1OC(c2ccc(Cl)cc2)=N/C1=C\N1CC2CC(C1)c1cccc(=O)n1C2 (stereo not shown) | -72
Cn1ncc(Oc2ccc([N+](=O)[O-])cc2)c(Cl)c1=O | -71.2
COc1ccc(/C=N\NC(=O)c2ccccc2)cc1COc1ccc(F)cc1 | -0.876
Cc1[nH]c(C)c(S(=O)(=O)N2CCN(c3ccc(Cl)cc3)CC2)c1C(=O)N1CCCC1 | -66.4
CN(C)C(C(=O)NC1CCCCC1)c1ccc(Cl)cc1 (stereo not shown) | 4.27
O=S(=O)(NC(=NC1CCCCC1)c1ccccc1)c1ccccc1 | -14.7
CCOc1ccc(-n2c(SCC(N)=O)nnc2-c2cccnc2)cc1 | -5.57
COCc1c(C(=O)NCC2COc3ccccc3O2)oc2ccccc12 (stereo not shown) | -30.1
CCOc1cccc(CN(C)CC2CCCN(CCc3ccc(Cl)cc3)C2)c1O (stereo not shown) | -69.7
Cc1ccccc1C(=O)NC1CCN(Cc2nnnn2C2CCCC2)CC1 | 3.85
O=C(c1ccco1)N1CCN(Cc2cc(=O)c(OCc3ccccc3F)co2)CC1 | -30.4
C1CCC(NC2=NCCC2)CC1.Cl | -1.01
CCOc1[nH]n(-c2ccccc2)c(=O)c1C=NCc1cccnc1 | -48.8

Compound | hERG current change (%, negative = inhibition) at 10uM [%]
COc1ccc(NC(=O)CSCC(=O)N(C)CC(=O)Nc2c(C)cccc2C)cc1 | -0.574
CC(C)C(C(=O)O)N1C(=O)/C(=C/c2cccn2C)SC1=S (stereo not shown) | -0.129
COc1ccc(NC2CCCN(C(=O)C3(C)CCCCC3)C2)cc1OC (stereo not shown) | 11.3
CCCn1c(N2CCN(C)CC2)nc2c1c(=O)[nH]c(=O)n2C | -13.5
COc1ccc(N2CCN(C(=O)c3ccccc3Br)CC2)c([N+](=O)[O-])c1 | -65.5
Cc1ccc2[nH]c(=O)c(CN(CCO)C(=O)NCc3ccccc3)cc2c1 | 7.55
Cc1ccc(CN2CCN(/N=C/c3cccs3)CC2)cc1 | -38
O=C(Nc1ccc(CN2CCCCC2)cc1)c1cc(Br)ccc1Cl | -20.3
CCC(C)C(NC=C1C(=O)OC(C)(C)OC1=O)C(=O)O (stereo not shown) | -4.97
COc1ccc(C(CCNCc2ccc(N(C)C)cc2)c2ccccc2)cc1 (stereo not shown) | -72.2
C=CCn1c(=NC(=O)C2CCCCC2)sc2cc(NC(C)=O)ccc21 | -2.15
O=c1[nH]nc(C(F)(F)F)c2nnn(Cc3ccccc3Cl)c12 | 14.1
CCc1ccc(C(=O)OCC(=O)c2c(N)n(CC(C)C)c(=O)n(C)c2=O)cc1 | -0.249
CSCCC(=O)N1CCC(n2nccc2NC(=O)CCCc2ccccc2)CC1 | -5.8
CCOC(=O)C1CSC(CC(=O)Nc2ccc(Cl)c(Cl)c2)C(=O)N1 (stereo not shown) | -24.2
CC(C)CN1CCN(Cc2ccc(F)cc2Cl)CC1CCO (stereo not shown) | -34.4
COc1cc(C2NC(=S)NC(c3ccccc3)=C2C(C)=O)ccc1O (stereo not shown) | 15.4
Cc1ccc2c(c1)/C(=C/c1ccc(F)cc1)C(=O)N2 | 10.5
COc1ccc(C(=O)CNc2ccccc2CO)cc1 | 22.8
O=C(O)c1cccc(Nc2c3ccccc3nc3ccccc23)c1 | 19.7
O=C1COc2ccc(C(=O)CSc3ccccc3C(=O)O)cc2N1 | 12.1
Cc1cc(C(=O)N2CCCC(N3CCN(c4ccc(F)cc4)CC3)C2)no1 (stereo not shown) | -37.7
O=c1c(C(c2nnnn2C2CCCCC2)N2CCCCC2)coc2ccc(Cl)cc12 (stereo not shown) | 0.931

Compound | hERG current change (%, negative = inhibition) at 10uM [%]
COc1ccc(NC(=O)CN2CCN(C(=O)N3CCOCC3)CC2)cc1 | -14.2
COC(=O)c1ccc(C(=O)N2CCCC(N3CCN(c4ccccc4)CC3)C2)nc1 (stereo not shown) | -22.4
CCOc1cc(/C=C/C(=O)c2ccc(OC)c(CN3CCOCC3)c2)cc(Br)c1O | -32.5
CCOC(=O)c1cnc2ccc(OC)cc2c1NCc1ccccc1 | -65.8
Cc1ccc(-n2nnnc2SCC(=O)N2CCN(C(=O)c3ccco3)CC2)c(C)c1 | -76
COc1cccc(NC(=O)CN(C)C(=O)CSCc2nc3scc(-c4cccs4)c3c(=O)[nH]2)c1 | -16.2
COc1ccc(NC(=O)O/N=C/c2ccccc2)cc1 | -2.52
Cn1c(SCC(=O)N2CCOCC2)nnc1-c1ccc2ncccc2c1 | 15.4
Cc1nn(Cc2ccc(Cl)cc2Cl)c(C)c1NC(=O)C1C2CCC(O2)C1C(=O)O (stereo not shown) | -9.88
Cc1ccccc1Nc1nnc(-c2ccc(C(=O)NCCO)cc2)c2ccccc12 | -65.9
COCCn1c(=S)[nH]c2cc(OC)c(OC)cc2c1=O | 11
COc1ccc(C(=O)C[n+]2cccc(C)c2)cc1.[Br-] | 13
COc1ccc(Cl)cc1NC(=O)CN(C)C(=O)c1ccc(OCc2ccccc2)c(OC)c1 | 6.49
O=C(O)c1ccccc1-c1ccccc1C(=O)Nc1ccc2c(c1)[nH]c(=O)c1ccccc12 | 24.5
Cn1c(CNc2ccc(Cl)cc2)nnc1SCCN1CCCCC1 | -46.4
COc1ccc(-c2[nH]c(-c3ccc4c(c3)OCO4)nc2-c2ccccc2)cc1 | 1.88
Cc1cc(=O)n2nc(N3CCCC(C(=O)NC4CCCCC4C)C3)sc2n1 (stereo not shown) | 9.32
CN(C)c1ccc(C(=O)N2CCCC(N3CCN(Cc4ccc5c(c4)OCO5)CC3)C2)cc1 (stereo not shown) | -82.3
Cc1cccc(NC(=O)/C(=C/c2cccc([N+](=O)[O-])c2)NC(=O)c2cccs2)c1 | 10.2
O=C(O)CCC(=O)N1CCN(S(=O)(=O)c2ccc3ccccc3c2)CC1 | 25.6
O=C(NC(=S)Nc1ccccn1)c1ccc([N+](=O)[O-])cc1 | -11.9
CS(=O)(=O)c1ccc(C(=O)NCC(c2ccco2)N2CCCCC2)cc1 (stereo not shown) | 18
Cc1cc(C(=O)NC2CC(C)(C)Cc3c2cnn3-c2ccc(F)cc2)nn1C (stereo not shown) | -14.8

Compound | hERG current change (%, negative = inhibition) at 10uM [%]
COc1ccc2cc(C(=O)/C=C/c3cc(OC)c(O)c(OC)c3)ccc2c1 | 8.79
Nc1nc(N2CCN(Cc3ccccc3)CC2)n[nH]1 | 24.7
CCN(CC)S(=O)(=O)c1cccc(NC(=O)c2cccc(S(=O)(=O)N3CCCC3)c2)c1 | -80.8
CN(C)C(CNC(=O)/C=C/c1cccc(Cl)c1)c1ccccc1 (stereo not shown) | -19.2
OCC1(Cc2ccccc2)CCN(Cc2cccc(F)c2F)CC1 | -11.3
COc1ccc(-c2nn(-c3ccccc3)cc2/C=C2/SC(=S)N(CCCC(=O)O)C2=O)c(C)c1 | 26
CC1CCN(CC(O)COc2ccc(-c3ccccc3)cc2)CC1.Cl (stereo not shown) | -81
O=C(CCN1CCN(c2ccccc2F)CC1)Nc1ccc(F)cc1 | -18.3
COC(=O)c1c(NC(=O)CSc2nnnn2-c2ccccc2)sc2c1CCC(C(C)(C)C)C2 (stereo not shown) | -1.38
Cc1ccc(C(=O)Nc2cccc(NC(=O)c3ccc(C)cc3)n2)cc1 | 2.01
Cc1nc2scc(C)n2c(=O)c1S(=O)(=O)NCC1CCN(Cc2ccc(Cl)cc2)CC1 | -50.1
CN(CCCNC(=O)c1cc2c(Cl)nc3ccccc3c2s1)Cc1ccccc1 | -44.3
O=C(NCC(c1ccco1)N1CCCC1)c1ccccc1F (stereo not shown) | 3.76
Cc1ccc([N+](=O)[O-])c(NC(=O)COC(=O)C2CC3CCCC(C2)C3=O)c1C (stereo not shown) | 13.8
CS(=O)(=O)Nc1ccc(C2=NN(S(C)(=O)=O)C(c3cccs3)C2)cc1 (stereo not shown) | -49
COc1cccc(N2CCN(C(=O)c3cc(-c4ccc(F)cc4)[nH]c3C)CC2)c1 | -68.4
CCOCCCn1c(=NC(=O)c2cccs2)c(C#N)cc2c(=O)n3cccc(C)c3nc21 | -74.1
Cn1c(CSCc2ccc(F)cc2)nnc1SCC(=O)N1CCN(c2ccccc2)CC1 | -70.7
Cc1ccc2oc(C(=O)N(C)CCC(O)c3ccccc3)c(C)c2c1 (stereo not shown) | 11.5
O=C(CCc1ccncc1)NC1CCCc2c1cnn2-c1ccc(F)cc1F (stereo not shown) | -12.5
CCOC(=O)c1cnc(SC)nc1Oc1cccc(NS(=O)(=O)c2ccccc2)c1 | 16.1
CCCCCCc1cc2cc(C(=O)OCC)c(=O)oc2cc1O | 23.3
